Measurements: ChEMBL document CHEMBL4513146, “CO-ADD screening of Karazin Kharkiv National University (Ukraine) compounds”
Entries with a potency or affinity are not part of this list.

Assays:
[1] = system: Klebsiella pneumoniae; details: Concentration 32 ug.mL-1;; ASSAY_TEST Inhibition of Bacterial Growth; detection method Absorption (OD600); MEDIA CAMHB; plate type 384well; NBS; CORNING #3640; time 18 hr
[2] = system: Candida albicans; details: Concentration 32 ug.mL-1; ASSAY_TEST Inhibition of Fungal Growth; detection method Absorption (OD530)
[3] = system: Cryptococcus neoformans; details: Concentration 32 ug.mL-1; ASSAY_TEST Inhibition of Fungal Growth; detection method Resazurin; Absorption (OD600-OD570); plate type 384well; NBS; CORNING #3640

Structure (SMILES)	Inhibition [1]	Inhibition [2]	Inhibition [3]
Cc1cc2nn(CC(=O)Nc3cc(F)cc(F)c3)c(=O)n2c(Nc2ccc(F)c(C)c2)n1	18.09%	3.34%	-11.58%
Cc1cc(C)c(NC(=O)Cn2nc3ccc(SCc4ccc(Cl)cc4)nn3c2=O)c(C)c1	3.59%	6.58%	-25.9%
O=C(Cn1nc2c(Sc3ccccc3)nccn2c1=O)Nc1ccc(Br)cc1F	9.23%	5.59%	-9.93%
CCc1ccccc1Sc1nccn2c(=O)n(CC(=O)Nc3ccc(Br)cc3)nc12	22.46%	14.92%	-1.52%
COc1ccc(OC)c(NC(=O)Cn2nc3c4cc(-c5ccc(Cl)cc5)nn4ccn3c2=O)c1	3.06%	-0.3%	-21.9%
CCCCc1ccc(NC(=O)Cn2c(=O)c3nnc(C(C)C)n3c3ccccc32)cc1	18.09%	-0.74%	-30.75%
Cc1cccc(Sc2nccn3c(=O)n(CC(=O)Nc4ccc(Br)cc4C)nc23)c1	8.64%	6.35%	-17.23%
CCCNC(=O)Cn1nc2n(Cc3ccco3)c(=O)c3sccc3n2c1=O	8.71%	5.01%	-16.3%
COc1ccc(CNC(=O)CCc2nnc3c(N4CCCCC4)nc4ccccc4n23)cc1OC	15.18%	6.91%	-22.66%
O=S(=O)(c1ccc2nncn2c1)N(Cc1cccc(F)c1)c1ccc2c(c1)OCCO2	10.4%	1.26%	-5.06%
